Sampled rows, rich in hits. Any-hit rate of the full collection: about 2.9%.
SMARCA2 activ – SMARCA2 function activation, primary screen; 370,000 tested, 1% active; activation, % at 9.1 µM; MG213 cells, MMTV-luciferase reporter, dexamethasone, overnight; AID 652017; in the data active means activation above about 7.8%;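 further: 0% = vehicle wells and 100% = reference activator wells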
FXN GAA850 act – frataxin GAA850 promoter activation | AID 540364 | 360,000 tested, 0.56% active | HEK293 lucGAA850 FXN promoter luciferase reporter, 24 h; percent of 10 µM SAHA response | activation, % at 6 µM;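 active means activation above the average of all compounds screened plus 3 SD, cutoff fixed separately per campaign, cut at about 7.5% in these data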;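 further: 0% = DMSO wells and 100% = 10 µM SAHA wells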
FAS TE block – blocks the thioesterase domain of human fatty acid synthase; P49327; 360,000 tested, 0.67% active; inhibition, % at 15 µM; recombinant FAS-TE, OMFH fluorogenic substrate, fluorescence endpoint;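 active means compounds whose normalised, plate-corrected inhibition of enzyme fluorescence in the single-dose primary screen is 50% or more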;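 further: 0% = DMSO with enzyme and 100% = substrate without enzyme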
proKLK7 act – proKLK7 (human) activation, primary screen. activation, % at 7 µM. 370,000 tested, 0.9% active. P49862. purified proKLK7, EDANS-DABCYL substrate fluorescence; 100% is mature enzyme control, 0% vehicle;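 active means activation above the mean of all tested compounds plus 3 SD, computed per campaign excluding outliers beyond control limits, cut at about 13% in these data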
proKLK7 act conf – confirmation of human kallikrein-7 zymogen activators | shares compounds with proKLK7 act | purified proKLK7, EDANS-DABCYL substrate fluorescence; scaled: vehicle 0, mature enzyme 100 | activation, % at 7 µM | 3,200 tested, 68% active | AID 686949;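 active means activation, as change over the incubation, above the mean of all tested compounds plus 3 SD, cut at about 13% in these data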
EDANS-DABCYL int – optically interferes with EDANS-DABCYL signal, flagging KLK7 hits; shares compounds with proKLK7 act; EDANS-DABCYL substrate fluorescence interference, no enzyme, 4 h; solvent 0%, active enzyme control 100%; activation, % at 7 µM; 3,200 tested, 80% active; AID 686952;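 active means activation above the all-compound mean plus 3 SD, ignoring values outside control-based bounds, cut at about 4.8% in these data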;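 further: value is the 4 h activation minus the activation read at time zero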
* = called active by the depositor; / = no result given.

SMILES | SMARCA2 activ | FXN GAA850 act | FAS TE block | proKLK7 act | proKLK7 act conf | EDANS-DABCYL int
COc1ccccc1-c1c(C)oc2cc(OC(=O)c3ccco3)ccc2c1=O | 1 | 0 | 11 | 268* | 376* | 359*
COc1cc(/C=C/C(=O)Nc2nc3ccc(S(=O)(=O)NC(C)C)cc3s2)cc(OC)c1OC | 0 | -1 | -5 | 15* | 59* | 63*
COc1ccc(C(=O)OCC(=O)Nc2ccc(N3CCOCC3)cc2)cc1OC | -4 | -1 | -7 | 0 | / | /
CCN(CC)c1ccc(/C=C(\C#N)c2ccccn2)cc1 | / | -5 | 21 | / | / | /
NC(=O)c1cc2ccc(O)cc2oc1=Nc1ccccc1 | 7.9* | -3 | -6 | 40* | 10 | 7.9*
COc1cccc(N2CC(=O)N(NC(=O)c3sc4nc(C)cc(C)c4c3N)CC2=O)c1 | -2 | -1 | 7 | 56* | 16* | 22*
COc1cc(C(=O)Nc2ccc(S(=O)(=O)N3CCc4ccccc43)cc2)cc(OC)c1OC | -3 | -3 | 27 | 1 | / | /
O=C(COC(=O)CCN1C(=O)c2ccccc2C1=O)Nc1ccc(S(=O)(=O)N2CCCC2)cc1 | -5 | -1 | -5 | 0 | / | /
COc1ccc(NC(=O)Nc2ccc(F)cc2)cn1 | 2 | 3 | -5 | 1 | / | /
CCOC(=O)C1CCN(C(c2cc3c(C)ccc(C)c3[nH]c2=O)c2nnnn2C2CCCCC2)CC1 (centres undefined) | -3 | -1 | 0 | 27* | 1 | 0
CCN1C(=O)c2cccc3c(S(=O)(=O)NCC4CCCO4)ccc1c23 (centres undefined) | -2 | 2 | 1 | 57* | 71* | 66*
Cc1ccc(C(=O)Nc2c(C(=O)N3CCOCC3)cnn2-c2ccccc2)cc1 | 1 | -3 | 3 | 0 | / | /
CCOC(=O)c1oc2ccc(OC)cc2c1NC(=O)CN1CCN(C)CC1 | -2 | 0 | -4 | 16* | -16 | -12
CCN(CC)S(=O)(=O)c1ccc2c3c(cccc13)C(=O)N2 | -2 | 1 | -7 | 23* | 15* | 21*
COc1cc(OC)cc(N(C(=O)C2COc3ccccc3O2)C(C(=O)NC2CCCCC2)c2ccc(O)cc2)c1 (centres undefined) | -4 | -2 | 12 | 0 | / | /
N#Cc1c(=O)c2nc(NCc3ccccc3)ncc2n2ccccc12 | -3 | 1 | 39 | 19* | 24* | 26*
Cc1cc(=O)oc2c(CN3CC(C)OC(C)C3)c(O)c(Cl)cc12 (centres undefined) | -1 | 0 | -2 | 149* | 67* | 74*
COc1ccc(-c2cc(C(F)(F)F)c(C#N)c(=O)[nH]2)cc1 | -1 | 0 | -2 | 17* | 40* | 43*
Cc1cc(C)c2nc(N3C(=O)C(O)=C(C(=O)c4ccco4)C3c3cccc(O)c3)sc2c1 (centres undefined) | 0 | 1 | 10 | 14* | 20* | 22*
CCN1C(=O)c2cccc3c(Cl)ccc1c23 | -1 | 3 | 9 | 1 | / | /
CCOc1cc2c(cc1/C=C/C(=O)O)OC(C)C2 (centres undefined) | 0 | 0 | -3 | 62* | 72* | 69*
CCN(CC)CC(C)OC(=O)c1cc(OC)c(OC)c(OC)c1 (centres undefined) | 3 | -1 | -5 | 0 | / | /
ClCc1csc(-c2ccc(Cl)cc2)n1 | 3 | 1 | 6 | 0 | / | /
O=C(Nc1ncc(Cc2ccccc2Cl)s1)C1CCCO1 (centres undefined) | 4 | 0 | 4 | 0 | / | /
Fc1ccc2cc(-c3cccnc3)ncc2c1 | 5 | 2 | -7 | 0 | / | /
SMILES | SMARCA2 activ | FXN GAA850 act | FAS TE block | proKLK7 act | proKLK7 act conf | EDANS-DABCYL int
COc1ccc(CNC[C@H]2O[C@@H](n3ccc(=O)[nH]c3=O)[C@H](O)[C@@H]2O)cc1OC | 1 | -1 | -12 | 0 | / | /
O=C(CC(c1ccccc1)c1ccccc1)NCc1cccnc1 | -3 | -2 | -3 | 0 | / | /
Cc1ccc(CNC(=O)NC2CCCCC2)cc1 | 3 | 5 | 0 | 0 | / | /
COc1cc(Cn2c3ccc(NC(=O)CC(C)C(F)(F)F)cc3c(=O)n2C)ccc1F (centres undefined) | -2 | -2 | -4 | 17* | -7 | -7
Cc1oc2c(CN3CCCCC3)c(O)ccc2c(=O)c1-c1ccc(Cl)cc1 | -4 | 2 | -2 | 38* | 28* | 34*
Cc1cccc(-[n+]2c(C)cc(C)c3c(=O)[nH]c(=O)[nH]c32)c1 | 0 | -2 | -6 | 29* | 42* | 53*

Assay outcomes: PubChem BioAssay, several laboratories
